Hits are enriched below; roughly 8.7% of the tested compounds scored in any of these assays.
VACV mCherry inh – inhibitors of vaccinia virus infection (mCherry reporter signal); Potency, µM (series often up to 36.5 µM), most hits filed as inhibitors; hit rate 0.63% among 310,000; AID 720579; Vaccinia virus mCherry reporter infection, fluorescence; calls by dose curve; tested in A549 cells; further: nearly all actives have a fitted effect of over 35% in size
AMA1-RON2 inh – disrupts binding of P. falciparum AMA1 to RON2. hit rate 0.2% among 360,000. AID 720542. AlphaScreen AMA1-biotinylated RON2 peptide binding. Potency, µM (highest dose often 58.2 µM), usual class: inhibitors; further: nearly all actives have a fitted effect of over 45% in size
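AMA1 (3D7) with his tag at 25 nM final met compounds first, then biotinylated RON2 peptide at 25 nM; detection used donor plus acceptor beads, 10 µg/mL apiece, read by AlphaScreen after 30 min at room temperature.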
Pf growth 96h – inhibits malaria parasite growth, 96 h; P. falciparum luciferase reporter growth, 96 h; Potency, µM (highest dose often 28.7 µM), hits mostly inhibitors; hit rate 6.9% among 320,000; AID 504834
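Readout is luminescence from an integrated firefly luciferase in P. falciparum. Red cells, 2% hematocrit and 0.05% parasitemia final, were cultured with compound through two parasite generations (96 hours) at 37 C, 5% CO2.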
Vaccinia Venus – vaccinia inhibition (Venus reporter); Vaccinia virus Venus reporter expression, fluorescence; Potency, µM (highest dose often 36.5 µM), usual class: inhibitors; hit rate 0.46% among 330,000; calls by dose curve; tested in A549 cells; further: nearly all actives have a fitted effect of over 30% in size
Pf growth 48h – inhibits P. falciparum growth in the first generation, 48 h; P. falciparum luciferase growth in erythrocytes, 48 h; Potency, µM (doses to about 28.7 µM), hits mostly inhibitors; hit rate 5.9% among 310,000; AID 504832
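Firefly luciferase activity from engineered P. falciparum reports growth; inhibitors lower the luminescent signal. Cultures contained 2% hematocrit erythrocytes at 0.1% final parasitemia.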
Large screens that a line does not name were inactive. Unless noted, the call rests on the fitted dose curve; in most records, active means well fitted curve in the direction sought with a large enough effect; inconclusive means small, poorly fitted or top-dose-only effect, or another doubt; inactive means no such curve, though single readings can be large; an effect the other way counts as inactive or inconclusive.

Cc1cccc(N(Cc2ccccc2)C(=O)CSC(C)C(=O)Nc2cc(C)on2)c1 (stereo not given)	Pf growth 96h 10µM, Pf growth 48h inconclusive
O=C1CC(c2ccco2)CC2=C1C(c1ccccc1)n1nc(C(F)(F)F)nc1N2 (stereo not given)	Pf growth 48h 9.3µM (no result: VACV mCherry inh, Pf growth 96h)
CCOC(=O)c1ccc2[nH]cc(C(C)=O)c(=O)c2c1	Pf growth 48h 4.65µM (no result: VACV mCherry inh, Vaccinia Venus)
CC(=O)c1c[nH]c2ccc(C)cc2c1=O	Pf growth 96h inconclusive, Pf growth 48h 6.57µM
COc1ccc(Cn2c(N)c(C#N)c3nc4ccccc4nc32)cc1OC	Pf growth 96h inconclusive (no result: Pf growth 48h)
COC(=O)CCCC(=O)N1CCCC(CCC(=O)NCc2ccc(F)c(F)c2)C1 (stereo not given)	Pf growth 48h 8.3µM
COc1cc(OC)cc(C(=O)NC(=S)NNC(=O)[C@H]2C[C@@H]2c2ccccc2)c1	Pf growth 48h inconclusive
CCN(CC(=O)Nc1ccccc1SC)Cc1nc2ccccc2c(=O)[nH]1	none
COc1ccccc1CCn1c(N)c(C#N)c2nc3ccccc3nc21	Pf growth 96h inconclusive, Pf growth 48h 9.3µM
C=CCNC(=O)c1cn(CC)c2cc(N3CCN(C(=O)c4ccco4)CC3)c(F)cc2c1=O	Pf growth 96h inconclusive, Pf growth 48h 7.4µM (no result: VACV mCherry inh, Vaccinia Venus)
CCCCCn1c(=O)[nH]c2cc(C(=O)N3CCN(c4ccc(C(C)=O)cc4)CC3)ccc2c1=O	Pf growth 96h 12µM, Pf growth 48h inconclusive
CCn1cc(C(=O)NCc2ccc3c(c2)OCO3)c(=O)c2cc(F)c(N3CCN(C)CC3)cc21	Pf growth 48h inconclusive
CC(O)(COc1ccccc1)c1ccc2c(c1)CN(Cc1cccc3cccnc13)CCO2 (stereo not given)	none (no result: AMA1-RON2 inh, Pf growth 96h, Pf growth 48h)
COc1ccc2nc3oc(C(=O)N(C)c4ccc(Cl)cc4)cc3cc2c1	none (no result: AMA1-RON2 inh, Pf growth 96h, Pf growth 48h)
CCOc1ccc(N2C(=O)N(Cc3ccc(C)cc3C)c3ccccc3S2(=O)=O)cc1	none (no result: AMA1-RON2 inh, Pf growth 96h, Pf growth 48h)
COc1ccc(-c2cc3nc(-c4ccccc4)cc(N4CCCC(O)C4)n3n2)cc1 (stereo not given)	VACV mCherry inh 13µM, Vaccinia Venus inconclusive, Pf growth 48h 8.3µM
CCCCOc1cccc(C2c3c(oc4ccccc4c3=O)C(=O)N2c2ccccn2)c1 (stereo not given)	none (no result: AMA1-RON2 inh, Pf growth 96h, Pf growth 48h)
Cc1ccc(-c2nc3cc(Cl)ccc3o2)cc1NC(=O)COc1ccccc1C	none (no result: AMA1-RON2 inh, Pf growth 96h, Pf growth 48h)
Cc1ccc(-c2nn(-c3cc(Cl)ccc3[N+](=O)[O-])c(=O)c3ccccc23)cc1	AMA1-RON2 inh inconclusive, Pf growth 96h 12µM, Pf growth 48h inconclusive
Cc1ccc(C(C)C)c(OCC(O)CN(C)Cc2ccccc2)c1 (stereo not given)	Pf growth 96h 2.1µM, Vaccinia Venus inconclusive (no result: Pf growth 48h)
CCOC(=O)c1cc2sccc2n1CC(=O)Nc1ccc(OC)cc1OC	Pf growth 48h inconclusive
CCC1(C)NC(c2ccc3c(c2)OCO3)=CC(c2ccccc2O)N1 (stereo not given)	none (no result: AMA1-RON2 inh, Pf growth 96h, Pf growth 48h)
COc1ccc(Nc2cc(C)nc3nc(C)nn23)c(OC)c1	none (no result: VACV mCherry inh, Vaccinia Venus)
COc1ccc(S(=O)(=O)N2CC3CCCN3c3ccc(C(F)(F)F)cc32)cc1 (stereo not given)	Pf growth 96h 13.1µM, Pf growth 48h inconclusive (no result: VACV mCherry inh, Vaccinia Venus)
O=[N+]([O-])c1cc([N+](=O)[O-])c(Oc2ccc(Br)cc2Br)cc1NN1CCCCC1	VACV mCherry inh inconclusive, Pf growth 96h 11.7µM
Cc1ccc(C(C)C)c(OCC(O)CNC2CCCC2)c1 (stereo not given)	Pf growth 48h 5.2µM (no result: VACV mCherry inh, Vaccinia Venus)
COc1ccc(-c2cn3cccnc3n2)cc1NC(=O)Nc1cc(C)ccc1C	Pf growth 96h 11.7µM, Pf growth 48h inconclusive (no result: AMA1-RON2 inh)
CCOC(=O)c1[nH]c2ccccc2c1NC(=O)c1ccccc1F	none (no result: AMA1-RON2 inh, Pf growth 96h, Pf growth 48h)
O=C(NCc1ccccc1)c1cccn1-c1nnc(N2CCCC2)s1	none (no result: AMA1-RON2 inh, Pf growth 96h, Pf growth 48h)
COc1ccc(-c2cn3cccnc3n2)cc1NC(=O)c1ccc(Br)o1	Pf growth 96h 10.4µM (no result: VACV mCherry inh, Vaccinia Venus)
COc1cccc(CNC(=O)CCC2CCCN(C(=O)c3cccc4c(C)c(C)[nH]c34)C2)c1 (stereo not given)	Pf growth 48h 12µM
CNC(=S)NN=C(C)c1ccc(OC)cc1O	VACV mCherry inh 5µM, Vaccinia Venus inconclusive (no result: Pf growth 96h, Pf growth 48h)
Cc1ccc(CNC(=O)CCC2CCCN(C(=O)CCC(F)(F)F)C2)o1 (stereo not given)	Pf growth 96h 8.3µM
O=C(COc1ccc(Br)cc1)Nc1ccc(C(=O)OC2CCCCC2)cc1	none (no result: AMA1-RON2 inh, Pf growth 96h, Pf growth 48h)
Cc1ccc(NC(=O)C2CC(=O)N(c3ccc(OC(C)C)cc3)C2)cc1 (stereo not given)	none (no result: AMA1-RON2 inh, Pf growth 96h, Pf growth 48h)
COc1ccc2oc(-c3ccc(NC(=O)c4ccc(Cl)cc4Cl)cc3)nc2c1	none (no result: AMA1-RON2 inh, Pf growth 96h, Pf growth 48h)
COc1ccccc1-n1c(=O)c(C#N)c(-c2ccc([N+](=O)[O-])cc2)c2cc(C(=O)c3ccccc3O)cnc21	Pf growth 96h 1.85µM, Pf growth 48h 2.62µM (no result: VACV mCherry inh, Vaccinia Venus)
COc1cccc(OCC(O)CNC2CCCC2)c1 (stereo not given)	Pf growth 96h inconclusive (no result: VACV mCherry inh, Vaccinia Venus)
Cc1ccc(OC(=O)COc2ccccc2C)cc1	none
CC(=O)c1ccc(N2CCN(C(=O)CCCn3c(=O)[nH]c4ccc(Br)cc4c3=O)CC2)cc1	Pf growth 96h inconclusive, Pf growth 48h 10µM (no result: VACV mCherry inh, Vaccinia Venus)
CN(CCOc1cccc2ccccc12)Cc1ccccc1	AMA1-RON2 inh inconclusive, Pf growth 96h 4.1µM (no result: VACV mCherry inh, Vaccinia Venus)

Compound activity: PubChem, National Center for Advancing Translational Sciences (NCATS)
